Drawing on PubChem BioAssay AID493027 (The Scripps Research Institute Molecular Screening Center, 2011), this text covers inhibition for 100 compounds.

Molecules are shown by their SMILES. The whole screen tested about 2,000 compounds, of which about 45 (2%) were called active. Shown is part of a subset that was picked to be rich in actives. Values without a mark were called inactive.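 How the source made its calls: active means inhibition above the screen-wide mean inhibition plus 3 SD (cut at about 44% in these data); inactive means the rest.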

Sequence of Perilipin-1 (Homo sapiens) + 1-acylglycerol-3-phosphate O-acyltransferase ABHD5 (Homo sapiens) (O60240 whole entry, looked up): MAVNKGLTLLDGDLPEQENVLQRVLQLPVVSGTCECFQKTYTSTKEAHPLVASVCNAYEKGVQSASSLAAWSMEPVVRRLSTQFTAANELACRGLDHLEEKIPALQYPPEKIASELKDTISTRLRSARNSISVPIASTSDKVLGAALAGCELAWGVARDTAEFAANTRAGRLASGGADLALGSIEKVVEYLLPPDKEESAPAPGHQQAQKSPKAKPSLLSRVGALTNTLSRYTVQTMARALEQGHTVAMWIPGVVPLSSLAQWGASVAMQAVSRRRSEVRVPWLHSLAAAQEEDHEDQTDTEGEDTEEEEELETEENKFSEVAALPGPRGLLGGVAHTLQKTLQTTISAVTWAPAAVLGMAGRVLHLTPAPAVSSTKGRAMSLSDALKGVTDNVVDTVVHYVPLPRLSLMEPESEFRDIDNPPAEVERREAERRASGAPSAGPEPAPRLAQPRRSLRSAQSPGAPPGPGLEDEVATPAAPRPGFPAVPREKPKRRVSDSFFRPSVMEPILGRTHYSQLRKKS
Sequence of Perilipin-1 (Homo sapiens) + 1-acylglycerol-3-phosphate O-acyltransferase ABHD5 (Homo sapiens) (Q8WTS1 whole entry, looked up): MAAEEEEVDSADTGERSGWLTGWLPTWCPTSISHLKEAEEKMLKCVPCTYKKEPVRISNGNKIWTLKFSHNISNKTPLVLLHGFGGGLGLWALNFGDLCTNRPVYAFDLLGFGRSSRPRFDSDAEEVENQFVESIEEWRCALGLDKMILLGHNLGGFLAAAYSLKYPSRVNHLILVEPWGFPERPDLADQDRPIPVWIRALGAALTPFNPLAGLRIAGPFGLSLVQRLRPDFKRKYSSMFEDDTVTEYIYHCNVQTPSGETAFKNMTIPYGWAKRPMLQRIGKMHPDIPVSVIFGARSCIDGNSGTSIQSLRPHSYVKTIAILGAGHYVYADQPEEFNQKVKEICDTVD

The test addresses Perilipin-1 (Homo sapiens) + 1-acylglycerol-3-phosphate O-acyltransferase ABHD5 (Homo sapiens) (UniProt O60240+Q8WTS1). The test can be described thus: blockers of ABHD5 binding to perilipin-1 – cell lysate, split luciferase complementation, luminescence, NIH validation set, pilot screen (AID 493027).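 On inhibition: 0% = DMSO wells with the 100% control not disclosed.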 As to conditions: split G. princeps luciferase complementation, 4 h; at 7.9 µM, active compounds read high.
What is called inhibition is the relative decrease from the control value, in per cent. With `COc1cc2c(cc1OC)CN(Cc1ccc(C)s1)CC2`, the inhibition is 2.36%. Next, `O=Cc1ccc(OC(=O)c2cccnc2)cc1`: -5.64%.

`O=C(/C=C/c1ccccc1)/C=C/c1ccccc1`: the inhibition is 88.9% (active).

As for `CC(C)CCC1(CCNC(C)c2cccs2)CCOC(C)(C)C1` (stereo not given), the inhibition is -4.9%. Consider `COc1ccccc1C(CC(=O)Nc1ccccc1C)c1ccc(OC(C)C)cc1` (stereo not given), for which the inhibition is 0.34%. The figure for `O=C1C=CC(=O)C(C2=C3C(=O)N(CCc4ccccc4)CC(=O)N3CCC2)=C1` is 68.9% (active). The figure for `c1cc(-c2ccncc2)ccn1` is -6.1%. Consider `COC(=O)C1=C(C)N(Cc2ccco2)C(=O)/C1=C\c1ccc([N+](=O)[O-])cc1`, for which the inhibition was 86% (active). Next, `COc1ccc(C(=O)Nc2nc3ccccc3c(=O)[nH]2)cc1`: -4.92%; `CC(=O)Nc1ccc(CN2CCN(C3CCCCC3)C(CCO)C2)cc1` (stereo not given): -3.02%.

For the compound `O=C(/C=C/c1ccc2c(c1)OCCCO2)c1ccc2ccccc2c1O`, the inhibition is 17.8%. For the compound `COc1ccc(C(=O)/C=C/c2cc(C(=O)O)cc3c2OCOC3)c(O)c1`, the inhibition was 67.3% (active). The figure for `COc1ccccc1NC(=O)C12CCC(C)(C(=O)C1)C2(C)C` (stereo not given) is -0.67%; for `Cc1cc(O)c2/c(=N\N)c(-c3csc(C)n3)coc2c1` it is 5.2%. The figure for `O=C(O)CCSc1nc2ccccc2s1` is 0.7%; for `CNS(=O)(=O)c1ccc(C)cc1` it is -13.4%.

`COc1ccc(NC(=O)C2C(=O)N(CCO)C3(C)CC2c2ccccc2O3)cc1` (stereo not given): the inhibition is -10.9%. Next, `COc1ccc(-c2nc(NC(C)=O)sc2-c2ccc(OC)cc2)cc1`: 11.4%; `COc1cc2c3c(c1)C(C)CC(C)(C)N3C(=O)C2=O` (stereo not given): 6.69%. The figure for `O=C1C(Cc2c[nH]c3ccccc23)NC(=S)N1Cc1ccccc1` (stereo not given) is -4.43%; for `COc1ccc(O)c(C(=O)/C=C/c2cc3ccccc3o2)c1` it is 66.9% (active). The figure for `CCN(CCCCCN(C)C)Cc1cc2ccccc2o1` is -7.75%.

Take `COc1cc(/C=C/C(=O)O)cc(S(=O)(=O)NCCCO)c1OC`: the inhibition is -7.07%. Regarding `O=C(Cc1ccccc1[N+](=O)[O-])NCCCN1CCOCC1`, the inhibition is -7.14%. Next, `COCCn1c(SCCOc2ccccc2)nc2ccccc2c1=O`: -7.89%; `CCc1oc2ccccc2c1C(=O)c1cc(Br)c(O)c(Br)c1`: 57.3% (active); `CC(=O)N(C(C)=O)c1nc2nc(C)cc(C)n2n1`: -0.49%.

In the case of `CS(=O)(=O)Nc1cccc(C(=O)CC2(O)C(=O)Nc3ccc(Br)cc32)c1` (stereo not given), the inhibition is -3.35%. As for `COc1ccc(-c2nc3c(=O)n(C)c(=O)[nH]c3n2CCc2ccccc2)cc1`, the inhibition was -1.13%. Next, `N#C/C(=C\c1ccc(O)c(O)c1)C(=O)NCCCc1ccccc1`: 37.9%; `COC(=O)[C@@H](N)CS`: 65.9% (active). Regarding `CC(C)(C)C(=O)NC(=S)Nc1sc2c(c1C(N)=O)CCC2`, the inhibition was 1.49%. `CC(=O)c1cccc(NC(=O)N[C@@H](CC(C)C)C(=O)O)c1`: the inhibition is -3.15%. Next, `COc1ccc(/C=C/C(=O)c2cc3cccc(OC)c3oc2=O)cc1`: 60.6% (active); `CCc1ccc(/C=C2\SC(=S)N(CCC(=O)N3CCN(C)CC3)C2=O)cc1`: -12.7%. The figure for `COc1ccc(C(=O)COc2ccc(F)cc2)c(O)c1` is -7.26%; for `CC1(C)CC(O)(CNCc2ccc3c(c2)OCO3)CCO1` (stereo not given) it is -11.9%. For `COc1ccc(CCN=CC2=C(O)CC(C)(C)CC2=O)cc1`, the inhibition was -4.85%. The entry for `COC(=O)C1=C(C)NC(C)=C(C(=O)OC)C1c1ccccc1[N+](=O)[O-]` is “active”. With `CCc1ccc(/C=C2\Oc3cc(OC(=O)N4CCOCC4)ccc3C2=O)cc1`, the inhibition is 17.4%. Regarding `N/C(=N\OS(=O)(=O)c1ccc2ccccc2c1)c1cccnc1`, the inhibition was 0.01%. Consider `COc1ccc2cc(C(=O)OC(C)C)sc(=O)c2c1OC`, for which the inhibition is 3.53%. Regarding `O=C(NCCN1CCCCC1)c1c(O)c2ccccc2[nH]c1=O`, the inhibition is -2.32%. For `COc1cc(/C=C/C(=O)CC(=O)/C=C/c2ccc(O)c(OC)c2)ccc1O`, the inhibition is 50.4% (active). Take `CC(=O)c1c(C)c(C)c2n1CCn1c(C)ccc1-2`: the inhibition was 5.75%. Next, `CC(C)=CCCC(C)CN1CCC(N2CCC(C(=O)N3CCCC3)CC2)CC1` (stereo not given): -9.96%; `COc1cc(OC)cc(C(=O)N[C@@H](CCSC)c2nc3ccccc3[nH]2)c1`: 2.97%; `N/C(=N\OC(=O)/C=C/c1ccccc1)c1ccc(Br)cc1`: -13%. Next, `Oc1[nH]c2ccccc2c1N=Nc1ccccc1`: -0.17%; `CCCC(=O)Nc1ccccc1NC(C)=O`: -6.46%. For the compound `COc1ccc2[nH]c3c(=O)n(/N=C/[C@H]4C(C)C=C(C)CC4C)c(=O)[nH]c3c2c1` (stereo not given in full), the inhibition is 23.9%. The figure for `CCN1C(=O)C(CC(=O)Nc2ccc(F)cc2)N(Cc2ccco2)C1=S` (stereo not given) is 10.9%; for `CCOc1ccc2nc(NC(=O)NC3CCCCC3)sc2c1` it is -5.14%; for `COc1ccc(C2OC(=O)Cc3cc(OC)c(OC)cc32)cc1` (stereo not given) it is -1.64%. In the case of `Cc1nc(N)nc2c1CCCC2`, the inhibition is -5.16%. Next, `COc1cccc(/C=C/C(=O)c2c(O)cc(C)oc2=O)c1O`: 47.8% (active). Next, `CC(CCc1ccccc1)NC(=O)/C=C/c1ccccc1` (stereo not given): 2.76%; `CC(CCCC(C)(C)O)NC(=O)c1ccc(OC2CCN(C(=O)C3CC3)CC2)cc1` (stereo not given): -7.27%.

With `COc1ccccc1C(=O)c1cc2ccc(O)cc2oc1=O`, the inhibition was 4.61%. As to `COc1ccccc1C(=O)Oc1ccc2c(c1)O/C(=C\c1ccncc1)C2=O`, the inhibition is 45.6% (active). Next, `O=C1CCCCCN1Cc1ccccc1`: -0.49%. In the case of `CCCCC/C=C\C[C@H](O)/C=C/c1cccc(C[C@H](O)CCCCO)n1`, the inhibition was 57.6% (active). The figure for `O=C(O)/C=C/c1ccc(O)c(O)c1` is -2.22%.

Turning to `COc1cccc(-n2c(C)c3c(OC)cccc(=O)c3c2C)c1`, the inhibition was 12%. The figure for `Cc1ccc(NC(=O)CSc2nc(O)c(Cc3ccccc3)c(=O)n2-c2ccccc2)cc1` is 5.86%.

Regarding `COc1ccc(-c2c(NC(=O)c3ccco3)n(C)c3ccccc3c2=O)cc1`, the inhibition was -10.8%. Regarding `CC(=O)N1CCN2C(=O)C1CCCC(=O)c1cc(C(C)C)ccc12` (stereo not given), the inhibition was 0.46%. With `Cn1cc(C2N3CC4(C)CN2CC(C)(C3)C4=O)c2ccccc21` (stereo not given), the inhibition was -7.09%. Turning to `CCN(CC)C(=O)c1ccc(O)c(OC)c1`, the inhibition is -1.24%.

With `COc1ccc(CCN=C(N)C(C)c2ccccc2)cc1OC` (stereo not given), the inhibition is -12.2%.

As for `COc1ccc(/C=C2\CCn3c2nc2cc(C(=O)O)ccc2c3=O)cc1OC`, the inhibition is -6.3%. Regarding `COc1ccc2c(c1)CC[C@@H]1[C@@H]2CC[C@]2(C)C(=O)CC[C@@H]12`, the inhibition is -10.8%.

Consider `O=P(O)(O)CP(=O)(O)O`, for which the inhibition was -4.16%. Next, `Cc1ccc2[nH]c3c(c2c1)CN(C)CC3`: -2.27%; `COc1ccc2oc(=O)c(C(=O)N3CCN(c4ccccc4)CC3)cc2c1`: 9.05%. The figure for `CC(C)C12CN3CC(C(C)C)(CN(C1)C3c1ccccc1)C2O` (stereo not given) is -10.6%; for `COc1cc2c(cc1OC)-c1cc(OCc3ccccc3Cl)nc(=O)n1CC2` it is 15.9%; for `O=C(/C=C/c1ccc2c(c1)OCO2)NCc1ccc(F)cc1` it is -2.57%. The figure for `COc1ccccc1/C=C/C(=O)c1c2c(c(C)[nH]c1=O)CCCC2` is 28.8%; for `COC(=O)C1=C(C)NC(C)=C([N+](=O)[O-])C1c1ccccc1C(F)(F)F` (stereo not given) it is 1.42%; for `COC(=O)c1cc(=O)c2ccc(OC)cc2o1` it is -10.3%. `Fc1ccc(-n2cc(CNCCc3ccccn3)c(-c3ccccc3Cl)n2)cc1`: the inhibition is 1.9%.

`COc1cccc(OC2OC3COC(C)(C)OC3C(O)C2NC(C)=O)c1` (stereo not given): the inhibition was -10.2%.

`CC1(c2ccccc2)CC(C)(C)N2C(=O)C(=O)c3cccc1c32` (stereo not given): the inhibition was 65.7% (active). As to `COc1cc(C2C(C(C)=O)=C(O)C(=O)N2c2ccc(C)cc2)ccc1O` (stereo not given), the inhibition is -3.68%.

Regarding `Cc1ccc2c(c1)OC(=O)CC2c1ccccc1` (stereo not given), the inhibition was -5.39%. For `O=C(O)c1cc2cc(Cl)cc(Cl)c2oc1=O`, the inhibition was 1.22%. Take `CC[n+]1ccc2cc(OC)c(OC)cc2c1Cc1ccc(OC)c(OC)c1`: the inhibition was -12.6%. Next, `COc1ccc(C2=CC(=O)C=CC2=O)cc1`: 73.7% (active); `COc1ccccc1C(CCN(Cc1ccccc1)C(C)=O)c1ccco1` (stereo not given): 9.44%. `CS(=O)(=O)Oc1ccc2c(c1)O/C(=C\C=C\c1ccccc1)C2=O`: the inhibition is 58.8% (active).

In the case of `CC1(C)CC(=O)c2cc(O)ccc2O1`, the inhibition was -2.35%.

As for `COc1ccc(C(=O)Oc2ccc3c(C)cc(=O)oc3c2C(C)=O)cc1`, the inhibition was 0.69%.

Turning to `COc1cc(OC)c(C2C(C#N)=C(N)OC3=C2C(=O)CC(C)(C)C3)cc1OC` (stereo not given), the inhibition was -0.37%. The figure for `O=C(/C=C/c1ccco1)N1CCN(c2ccccc2)CC1` is 4.55%; for `Oc1ccccc1OCCOc1ccccc1OCCOc1ccccc1O` it is 8.26%. `COc1ccc(CNCCC(c2ccc(F)cc2)c2ccc(OC(C)C)cc2)cc1OC` (stereo not given): the inhibition is -6.56%. The figure for `COC(=O)c1cc(C(=O)NCCC(C)C)cc([N+](=O)[O-])c1` is -28.2%; for `O=C(/C=C/Sc1ccccc1)c1ccccc1` it is 81.5% (active). The figure for `COc1ccc(C(=O)OCc2cc3cccc(C)c3[nH]c2=O)cc1` is -1.47%.
